Most compounds without a hit are left out; they make up all but 0.65% or so of the library.
NS1 inh: blocks influenza NS1 protein function | Potency, µM (doses to about 46.1 µM) | 270,000 tested, 0.4% active; further: actives are rising curves; nearly all actives have a fitted effect of over 50% in size
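OD600 was taken as the measure of yeast growth restored by compound in an NS1-expressing S. cerevisiae strain. Cells had been washed out of glucose medium and diluted 1:100 into galactose -URA medium, pH 6.0.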
SARS PLpro yeast-1: inhibitors of SARS-CoV papain-like protease in yeast | Potency, µM (top dose mostly 32.9 µM), hits mostly activators | 330,000 tested, 0.19% active | S. cerevisiae expressing SARS-CoV PLpro, growth rescue | AID 485353; further: nearly all actives have a fitted effect of over 55% in size
AMA1 RON2 block: inhibitors of Plasmodium falciparum AMA1-RON2 interaction; Potency, µM (doses to about 58.2 µM), hits mostly inhibitors; AlphaScreen AMA1-biotinylated RON2 peptide binding; 360,000 tested, 0.2% active; active means well fitted inhibition curve with a large enough effect; inconclusive means small, poorly fitted or top-dose-only effect; inactive means no such curve, though single readings can be large or run the other way; further: nearly all actives have a fitted effect of over 45% in size
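AMA1 (3D7) with his tag at 25 nM final met compounds first, then biotinylated RON2 peptide at 25 nM; detection used donor plus acceptor beads, 10 µg/mL apiece, read by AlphaScreen after 30 min at room temperature.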
NS1 inh valid: validation of influenza NS1 protein function inhibitors. shares compounds with NS1 inh. influenza NS1 function cell assay, 15-point titration. activity change, negative = inhibition, % at 32.9 µM. 1,400 tested, under 10 active. AID 492980
PR8 titer: influenza virus titer reduction, NS1 project; shares compounds with NS1 inh; MDCK infected influenza A/PR/8/34, virus titer TCID50; hits give low values; virus titer (log TCID50), log10 TCID50 at 5 µM; 95 tested, 30% active; call rule not given here
SARS PLpro yeast-2: Inhibits SARS-CoV PLP in yeast, hit validation; shares compounds with SARS PLpro yeast-1; yeast expressing SARS-CoV PLpro, growth phenotype rescue; calls only; 1,000 tested, 19% active; AID 652038; call rule not given here
Each line names hits and unclear results; the compound was inactive in the other large screens (follow-up assays come after a bar, where shown). Unless noted, the call rests on the fitted dose curve.

COc1cccc(NC(=O)C(Sc2nnc(Nc3ccccc3C)s2)c2ccccc2)c1 (configuration not stated)	NS1 inh 5.01µM | NS1 inh valid inactive
Cc1ccc(CC(=O)O/N=C(\N)c2cccc([N+](=O)[O-])c2)cc1	none (no result: SARS PLpro yeast-1) | SARS PLpro yeast-2 inactive
Cc1ccc2nc(NNC(=O)c3ccc4c(c3)OCCO4)sc2c1	SARS PLpro yeast-1 inconclusive
CC(=O)Nc1ccc(S(=O)(=O)N(C)CC(=O)N/N=C/c2ccncc2)cc1	none
O=C(c1ccncc1)N1CCN(S(=O)(=O)c2ccc(OC(F)(F)F)cc2)CC1	none (no result: NS1 inh)
Nc1c(N(CCC2=CCCCC2)C(=O)c2ccccc2F)c(=O)[nH]c(=O)n1Cc1ccccc1	none (no result: NS1 inh)
c1nc(NC2CCCCC2)c2[nH]cnc2n1	none
O=C(c1ccc(Br)cc1)N(Cc1ccco1)C1CCS(=O)(=O)C1 (configuration not stated)	none
C=C(C)[C@H]1CC=C(C)C(=O)C1	none (no result: NS1 inh)
CCN(CC)S(=O)(=O)c1ccc(Cl)c(NC(=S)NC(=O)C2CCCC2)c1	none (no result: NS1 inh)
Cc1onc(-c2ccccc2Cl)c1C(=O)Nc1nnc(-c2cccc([N+](=O)[O-])c2)s1	NS1 inh 10µM | NS1 inh valid inactive
CCOC(=O)c1cnn(Cc2ccccc2)c1N	SARS PLpro yeast-1 inconclusive | SARS PLpro yeast-2 inactive
Cc1ccc2c(c1)N(C(=O)CCC(=O)NC1CCN(Cc3ccccc3)CC1)CC(C)O2 (configuration not stated)	SARS PLpro yeast-1 inconclusive | SARS PLpro yeast-2 inactive
CN(C(=O)CSc1nnc(-c2cccs2)n1C1CC1)C1CCS(=O)(=O)C1 (configuration not stated)	none (no result: NS1 inh)
CCN(CC)c1nc2n(c(=O)n1)CCO2	none (no result: SARS PLpro yeast-1)
Cc1cc(C)cc(CC(=O)N2CCC2(C)C(=O)NS(=O)(=O)c2ccc(C(C)(C)C)cc2)c1 (configuration not stated)	none (no result: NS1 inh, SARS PLpro yeast-1)
CCOc1ccc(Oc2ccc(C(F)(F)F)cc2NC(=O)C2=COCCO2)cc1	none (no result: NS1 inh)
O=C(CSc1ccc(-c2ccc(-n3cccn3)cc2)nn1)Nc1ccccc1F	none (no result: NS1 inh, SARS PLpro yeast-1)
O=C(Oc1ccc(=O)n(-c2ccccc2)n1)c1ccc(Cl)cc1	none
O=C(COc1ccc([N+](=O)[O-])cc1)Nc1ccc2c(c1)CCC2	none (no result: NS1 inh)
CCSc1nnc(NC(=O)C(Cc2ccccc2)n2cccc2)s1 (configuration not stated)	SARS PLpro yeast-1 inconclusive | SARS PLpro yeast-2 inactive
Cc1[nH]c2ccc(-c3nnc(SCC(=O)NCc4ccco4)n3Cc3ccccc3)cc2c1C	NS1 inh 3.5µM | NS1 inh valid inactive
O=C1C2CCCN2C(c2ccc(F)cc2)N1c1ccc(Cl)cc1 (configuration not stated)	NS1 inh 4µM | NS1 inh valid inactive
O=C(NCc1ccc(C(F)(F)F)cc1)C12CN(Cc3ccccc3)CC1C(c1cccc([N+](=O)[O-])c1)=NO2 (configuration not stated)	NS1 inh 13µM | NS1 inh valid inactive
CC(C)(C)NC(=O)NC(=O)CN1CCN(c2cccc(Cl)c2)CC1	NS1 inh 7.94µM | NS1 inh valid inactive | PR8 titer inactive
Cc1nn(Cc2ccccc2)c2ncccc12	none
Cc1ccc(CCN2CC(C(=O)NCc3ccco3)CC2=O)cc1 (configuration not stated)	NS1 inh inconclusive | NS1 inh valid inactive
C[C@H](NC(=O)c1nc[nH]c1C(=O)N[C@@H](CCCCNC(=O)OC(C)(C)C)C(=O)OC(C)(C)C)C(=O)OCc1ccccc1	NS1 inh 10µM | NS1 inh valid inactive
COc1ccccc1N1CCN(C(=O)C2CCCN(S(=O)(=O)c3ccc4c(c3)CCCN4C(C)=O)C2)CC1 (configuration not stated)	NS1 inh inconclusive | NS1 inh valid inactive
O=C(O)/C=C/c1nc(-c2ccccc2)n2ccccc12	NS1 inh inconclusive | NS1 inh valid inactive
COc1ccc2nc(SCC(=O)Nc3ccccc3)[nH]c2c1	NS1 inh inconclusive (no result: SARS PLpro yeast-1) | NS1 inh valid inactive | SARS PLpro yeast-2 inactive
Cc1c(C(=O)NCc2ccccc2C(F)(F)F)sc(=O)n1Cc1ccc2ccccc2c1	none (no result: NS1 inh, SARS PLpro yeast-1)
FC(F)Oc1ccc(/C=N/c2c(-c3ccc(OC(F)F)cc3)nc3n2CCS3)cc1	NS1 inh 13µM | NS1 inh valid inactive
COc1ccc(/C=C(\C#N)C(=O)OCC(=O)NCc2ccc(Cl)cc2)cc1	SARS PLpro yeast-1 inconclusive (no result: AMA1 RON2 block) | SARS PLpro yeast-2 inactive
COc1ccccc1OCC(=O)NC1CC(C)(C)NC(C)(C)C1	none
CC(C)(C)OC(=O)[C@H](Cc1ccccc1)NC(=O)c1nc[nH]c1C(=O)NCC(=O)OCc1ccccc1	NS1 inh 11.2µM | NS1 inh valid inactive
CCn1c(SCC(=O)N2CCC(C)CC2)nc2c(c1=O)SCC2	NS1 inh 2µM | NS1 inh valid inactive
CC(C)(C)[C@@H]1COC(=O)[C@@H](Cc2ccc(F)cc2)C/C=C\C[C@H](CC(=O)N(CCO)Cc2ccccc2)C(=O)N1	none (no result: NS1 inh)
CSC(=NS(=O)(=O)c1ccc(N)cc1)NS(=O)(=O)c1cccs1	none (no result: NS1 inh, SARS PLpro yeast-1)
O=C1CCN(S(=O)(=O)c2cc(C(F)(F)F)ccc2Cl)CC1	none (no result: NS1 inh)
CCOc1ccc(-n2nnnc2SCC(=O)NNC(=O)c2ccco2)cc1	none
c1ccc(-c2ccc(C3=Nn4c(Cn5nnc6ccccc65)nnc4SC3)cc2)cc1	NS1 inh 12.6µM | NS1 inh valid inconclusive
O=C(NCC1CCCO1)c1ccc(CS(=O)(=O)c2c(Cl)cccc2Cl)o1 (configuration not stated)	none
Oc1ccc([C@H](O)C2CCCCN2)cc1O (some centres not stated)	none (no result: SARS PLpro yeast-1, AMA1 RON2 block)
CC1=NN(Cc2cc(C(C)(C)C)c(O)c(C(C)(C)C)c2)C(=O)C1	NS1 inh 14µM | NS1 inh valid inconclusive
O=C(Nc1nc(-c2ccco2)c(-c2ccco2)s1)C1CC(=O)N(c2ccc3c(c2)OCCO3)C1 (configuration not stated)	NS1 inh 10µM, AMA1 RON2 block 10µM | NS1 inh valid inactive
O=C(CCNS(=O)(=O)c1cccs1)Nc1ccccc1F	SARS PLpro yeast-1 inconclusive | SARS PLpro yeast-2 inactive
COc1ccc(N=C2S/C(=C\c3cc(C)n(C)c3C)C(=O)N2CC(C)C)cc1	NS1 inh 7.08µM | NS1 inh valid inactive
O=C(COc1cccc2ccccc12)N/N=C/c1ccc(Sc2nc3ccccc3s2)o1	none
CC(=O)c1sc(NC(=O)C2CCN(C(=O)c3ccc(F)cc3)CC2)nc1-c1ccccc1	none (no result: NS1 inh)
C=CCn1c(SCC2=C(C(=O)OCC)C(C)NC(=O)N2)nnc1C1CCCCC1 (configuration not stated)	NS1 inh 11µM | NS1 inh valid inactive | PR8 titer inactive
CCOC(=O)c1[nH]c(C)c(C(=O)OCC(=O)N2CCc3ccccc32)c1C	none
CCCCCC(=O)Nc1nc(C)c(-c2csc(Nc3cc(OC)ccc3OC)n2)s1	none
CN(Cc1cccc(F)c1)C(=O)c1ccc(S(=O)(=O)C(F)F)cc1	NS1 inh 2.82µM | NS1 inh valid inactive

From PubChem
